# Hits are enriched below; roughly 8.7% of the tested compounds scored in any of these assays.
# Sfp inh = qHTS Assay for Inhibitors of Bacillus subtilis Sfp phosphopantetheinyl transferase (PPTase) | Potency, µM, for inactives: largest response in the series, negative = inhibition, usual class: inhibitors | Biochemical Sfp PPTase activity, qHTS | 4'-phosphopantetheinyl transferase ffp (Bacillus subtilis), Q9F4F7 | AID 1490, 2009 | actives 3.5% (n = 310,000);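 further: the enzyme is Sfp with the accession as filed and its product quenches rhodamine fluorescence; 0% = enzyme reaction without inhibitor and -100% = no enzyme wells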
#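 Sfp 15 nM + cpd, 15 min RT; start w/ rhodamine-CoA 5 uM, BHQ-2-YbbR 12.5 uM (final); 50 mM Hepes pH 7.6, 10 mM MgCl2, 0.01% NP-40, 0.01% BSA; read 525/598 nm at 0 and 30 min.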
# HP1b chromo inh = HTS for Inhibitors of HP1-beta Chromodomain Interactions with Methylated Histone Tails; Potency, µM (doses to about 114 µM), for the others: top-dose activity change, negative = inhibition, usual class: inhibitors; AlphaScreen HP1-beta / biotin-H3K9me3 peptide binding; actives 0.56% (n = 390,000); Chromobox protein homolog 1 (Homo sapiens), P83916; further: nearly all actives have a fitted effect of over 70% in size
#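 Compound inhibition of the preformed complex between 50 nM HP1-beta and 50 nM biotinylated H3K9me3 peptide was read by AlphaScreen. Buffer was PBS pH 7.4 with 0.01% Tween-20. Incubations ran 30 min at room temperature, with 10 ug/mL donor/acceptor beads.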
# JMJD2A Tudor inh = qHTS Assay for Inhibitors of JMJD2A-Tudor Domain; Lysine-specific demethylase 4A (Homo sapiens), O75164; AlphaScreen JMJD2A-Tudor / H3K4me3 peptide binding; Potency, µM (top dose mostly 114 µM), for inactives: at the highest dose activity change, negative = inhibition, most hits filed as inhibitors; actives 4.4% (n = 390,000); further: on the % scale 0 is the no-effect control and ±100 the full control effect; nearly all actives have a fitted effect of over 50% in size
# ALOX12 inh = Primary qHTS assay for inhibitors of human arachidonate 12S-lipoxygenase (ALOX12): Round 2. AID 1671190, 2021. Polyunsaturated fatty acid lipoxygenase ALOX12 (Homo sapiens), P18054. actives 1.1% (n = 580,000). Potency, µM (top dose mostly 108 µM), for the others: top-dose activity change, negative = inhibition, usual class: inhibitors. purified 12hLO, xylenol orange hydroperoxide absorbance; further: on the % scale 0 is the no-effect control and ±100 the full control effect
#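 Hydroperoxide product was detected by ferrous iron/xylenol orange as the 573 to 405 nm absorbance ratio. Arachidonic acid at 40 uM (final) was turned over for 30 min at room temperature by 150 nM human 12hLO, pH 7.0 Hepes buffer, after 15 min compound preincubation.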
# BAZ2B inh = qHTS Assay for Inhibitors of BAZ2B | Bromodomain adjacent to zinc finger domain protein 2B (Homo sapiens), Q9UIF8 | AlphaScreen BAZ2B-H3K14Ac peptide displacement | Potency, µM (highest dose often 114 µM), without a hit: at the top dose activity change, negative = inhibition, hits mostly inhibitors | actives 4.4% (n = 360,000) | AID 504333, 2011; further: on the % scale 0 is the no-effect control and ±100 the full control effect; nearly all actives have a fitted effect of over 60% in size
#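 Multi-concentration screen (max 110 uM) measuring displacement of acetylated histone H3 peptide from BAZ2B by AlphaScreen, using 50 nM protein, 50 nM peptide and 10 ug/mL streptavidin donor plus Ni-chelate acceptor beads.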
# G9a inh = qHTS Assay for Inhibitors of Histone Lysine Methyltransferase G9a | Histone-lysine N-methyltransferase EHMT2 (Homo sapiens), Q96KQ7 | G9a H3K9 monomethylation, AlphaScreen, 2 h | Potency, µM (top dose mostly 102 µM), for inactives: top-dose activity, negative = inhibition, actives largely listed as inhibitors | actives 8.8% (n = 350,000); further: on the % scale 0 is the no-effect control and ±100 the full control effect; nearly all actives have a fitted effect of over 75% in size
#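 AlphaScreen detection with an anti-monomethyl H3K9 antibody quantified product after a 2 h room-temperature reaction containing 500 nM biotinylated H3K9 peptide, 20 µM SAM and 20 nM enzyme, which had been preincubated 15 min with compound.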
# * hit, by the source's call; ? = inconclusive; / = no result shown; [ ] = another dose, or the depositor's remark. The call rests on the fitted dose curve; in most records, active means well fitted curve in the direction sought with a large enough effect; inconclusive means small, poorly fitted or top-dose-only effect, or another doubt; inactive means no such curve, though single readings can be large; an effect the other way counts as inactive or inconclusive. Potency means the concentration at half of the fitted maximal effect.
SMILES,Sfp inh,HP1b chromo inh,JMJD2A Tudor inh,ALOX12 inh,BAZ2B inh,G9a inh
Cc1ccc2nc(SCc3nc4ccccc4c(=O)[nH]3)[nH]c2c1,45µM*,2%,?,?,-17%,40µM*
CCN1C(=O)C(O)(CC(=O)c2cc(C)c(C)cc2C)c2ccccc21 (configuration not stated),/,/,/,-5%,/,/
CC(C)OCC(O)Cn1c(N2CCCCCC2)nc2c1c(=O)[nH]c(=O)n2C (configuration not stated),/,/,/,-21%,/,/
Cc1ccc(CCNC(=O)CCCc2nnc3n(C)c(=O)c4sccc4n23)cc1,/,20%,-15%,-12%,1%,7%[59 µM]
Cc1ccc(CNC(=O)CCCC(=O)Nc2cc(C)on2)cc1,14%,?,16µM*,11%,-7%,/
CCCc1ccc(/C(C)=N/NC(=O)C2CC2c2ccccc2)cc1 (configuration not stated),/,/,/,35%,/,/
CCOC(=O)C1CCN(C2=NC(=O)/C(=C/c3ccc(Cl)cc3)S2)CC1,-10%,23%,-12%,?,?,0%
Cc1ccc(CN2C(=O)C(O)(c3c(C)[nH]c4ccccc34)c3ccccc32)cc1 (configuration not stated),/,?,?,?,45µM*,?
Cc1ccc(NC(=O)CCC(=O)NCCO)cc1,24%,28%,2%,70%,9%,1%
COC[C@H]1CCCN1C(=O)CC[C@H]1CNC(=O)[C@@H]2[C@@H](CCN2C2CCOCC2)N1C,/,/,/,23%[176 µM],/,/
Cc1ccc(NC(=O)NC(=O)CN2CCN(c3ccc(O)cc3)CC2)c(C)c1,50µM*,71µM*,45µM*,?,?,7.9µM*
COc1cccc(C(=O)/C=C/Nc2ccc(S(=O)(=O)Nc3ccc(C(C)=O)cc3)cc2)c1,48%,-18%,-14%,-6%,-3%,50µM*
Fc1ccc(NC(=S)Nc2cccc3ccccc23)cc1,-23%,1%,-24%,0%,?,79µM*
Cc1ccc(C)c(NNC(=O)C(=O)NNc2cc(C)ccc2C)c1,15%,13%,?,-29%,-35%,28µM*
CCOc1ccc(N2C(=O)CC(NC3CCCCNC3=O)C2=O)cc1 (configuration not stated),3%,60%,-15%,?,1%,7.9µM*
Clc1ccc(OCc2nc3ccccc3[nH]2)cc1,11%,27%,-4%,-4%,1%,-15%
O=C(c1cccc2nccnc12)N1CCC2(CC1)CC(N1CCCC1)CCO2 (configuration not stated),/,/,/,71%,/,/
COCCN1C(=O)CS(=O)C12CCN(C(=O)Nc1ccc3c(c1)OCCO3)CC2 (configuration not stated),/,/,/,16%,/,/
Cc1ccc(-n2c(C)cc(/C=N/NC(=O)c3ccncc3)c2C)cc1,-2%,10%,?,?,?,?
COc1ccccc1-n1ccnc1SCC(=O)NCc1ccco1,16%,-31%,40µM*,39%,-39%,-38%
CN(C)Cc1ccccc1-c1cc(-n2ccnc2)ncn1,50µM*,/,/,?,/,/
C[n+]1cn(CC(O)COCc2ccccc2)c2ccccc21 (configuration not stated),-13%,22%,-10%,40µM*,?,/
O=C(CSc1ncnc2ccccc12)Nc1ccc(F)c(F)c1F,/,/,/,-1%,/,/
C=CCN=C1NN=C(c2cc(C)n(CCOC)c2C)CS1,40µM*,37%,-5%,?,?,-5%[59 µM]
c1ccc(-c2nnc(-c3ccco3)n2-c2ccccc2)cc1,-4%,7%,-29%,-7%,-7%,-39%[59 µM]
O=C(Nc1ccccc1)c1cnc2n(c1=O)CCS2,4%,44%,-7%,-15%,9%,50µM*
Cc1cc(N2CCN(C)CC2)nc2ccc(NC(=S)NCCCN3CCc4ccccc4C3)cc12,8%,-7%,-26%,4%,?,40µM*
